# Reference: publication PMC7862700, “An all-to-all approach to the identification of sequence-specific readers for epigenetic DNA modifications on cytosine”
# Key:
# Assay in all cases: DAPPL (digital affinity profiling via proximity ligation, sequencing); 10 mM Tris-HCl pH 7.5, 50 mM NaCl, 1 mM DTT, 4% glycerol, room temperature, 30 min; GST-TFs on glutathione beads, 16-mer random dsDNA library, 0.1% formaldehyde crosslink after washing; high values mean tight binding
# Details in all cases: protein: recombinant; tags: N-terminal GST; dsDNA, one strand shown
# [1] = target: ETV1 (Homo sapiens, UniProt P50549 1-477)
# Sequence of ETV1 (P50549 whole entry, the tested form may be a part): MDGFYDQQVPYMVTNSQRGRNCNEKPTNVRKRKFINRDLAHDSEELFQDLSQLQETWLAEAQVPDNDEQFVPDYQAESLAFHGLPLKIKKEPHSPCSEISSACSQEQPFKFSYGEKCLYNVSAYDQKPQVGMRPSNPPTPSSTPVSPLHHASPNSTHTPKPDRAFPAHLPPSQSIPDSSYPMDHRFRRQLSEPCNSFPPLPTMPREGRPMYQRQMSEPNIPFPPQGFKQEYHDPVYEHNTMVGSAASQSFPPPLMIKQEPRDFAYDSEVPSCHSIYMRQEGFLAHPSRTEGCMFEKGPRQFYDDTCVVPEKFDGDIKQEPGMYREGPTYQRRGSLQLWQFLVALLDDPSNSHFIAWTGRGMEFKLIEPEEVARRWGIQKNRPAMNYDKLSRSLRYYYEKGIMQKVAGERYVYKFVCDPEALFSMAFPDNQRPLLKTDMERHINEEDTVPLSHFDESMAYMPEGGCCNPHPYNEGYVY
# Method in brief: (§1)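 Yeast served to express human transcription factors as GST fusions, which were then captured on glutathione beads and labelled with DNA barcodes. Pooled with a tag-only sample, they were incubated with 200 nmole of a 16-mer random double-stranded DNA library for 30 min at room temperature in Tris/NaCl/DTT/glycerol buffer, washed, crosslinked with 0.1% formaldehyde, ligated by proximity, amplified by PCR and sequenced. Dividing each hexamer's read frequency for a factor by its frequency for the tag-only sample gives the binding signal.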
# [2] = target: T1, ERF (Homo sapiens, UniProt P50548 1-548)
# T1 sequence: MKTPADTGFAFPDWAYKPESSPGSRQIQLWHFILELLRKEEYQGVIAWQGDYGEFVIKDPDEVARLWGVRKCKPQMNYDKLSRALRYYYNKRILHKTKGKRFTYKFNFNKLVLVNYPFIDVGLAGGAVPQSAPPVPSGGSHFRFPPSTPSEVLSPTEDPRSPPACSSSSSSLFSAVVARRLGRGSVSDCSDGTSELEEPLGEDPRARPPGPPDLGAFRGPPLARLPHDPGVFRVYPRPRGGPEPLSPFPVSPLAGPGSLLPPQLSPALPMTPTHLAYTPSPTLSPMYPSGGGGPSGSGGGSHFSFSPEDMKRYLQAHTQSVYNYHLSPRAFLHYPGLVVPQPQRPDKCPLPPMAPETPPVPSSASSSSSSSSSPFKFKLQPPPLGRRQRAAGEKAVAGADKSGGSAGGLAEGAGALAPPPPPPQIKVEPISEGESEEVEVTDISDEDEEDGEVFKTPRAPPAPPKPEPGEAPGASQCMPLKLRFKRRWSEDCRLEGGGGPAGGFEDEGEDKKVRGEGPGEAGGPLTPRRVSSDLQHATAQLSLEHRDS
# Method in brief: as §1
# [3] = target: T2, ETV3L (Homo sapiens, UniProt Q6ZN32 1-361)
# T2 sequence: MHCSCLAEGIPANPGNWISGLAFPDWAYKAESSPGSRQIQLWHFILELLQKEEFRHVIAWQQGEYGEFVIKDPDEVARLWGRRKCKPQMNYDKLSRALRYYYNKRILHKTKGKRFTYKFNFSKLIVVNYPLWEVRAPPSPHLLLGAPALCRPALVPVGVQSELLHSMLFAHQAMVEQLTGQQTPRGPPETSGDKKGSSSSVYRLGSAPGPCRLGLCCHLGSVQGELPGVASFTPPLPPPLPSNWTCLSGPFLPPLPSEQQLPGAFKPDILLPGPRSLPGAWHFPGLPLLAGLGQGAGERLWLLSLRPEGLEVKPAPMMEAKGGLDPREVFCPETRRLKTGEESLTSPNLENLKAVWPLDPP
# Method in brief: as §1
# [4] = target: T3, ETS2 (Homo sapiens, UniProt P15036 1-469)
# T3 sequence: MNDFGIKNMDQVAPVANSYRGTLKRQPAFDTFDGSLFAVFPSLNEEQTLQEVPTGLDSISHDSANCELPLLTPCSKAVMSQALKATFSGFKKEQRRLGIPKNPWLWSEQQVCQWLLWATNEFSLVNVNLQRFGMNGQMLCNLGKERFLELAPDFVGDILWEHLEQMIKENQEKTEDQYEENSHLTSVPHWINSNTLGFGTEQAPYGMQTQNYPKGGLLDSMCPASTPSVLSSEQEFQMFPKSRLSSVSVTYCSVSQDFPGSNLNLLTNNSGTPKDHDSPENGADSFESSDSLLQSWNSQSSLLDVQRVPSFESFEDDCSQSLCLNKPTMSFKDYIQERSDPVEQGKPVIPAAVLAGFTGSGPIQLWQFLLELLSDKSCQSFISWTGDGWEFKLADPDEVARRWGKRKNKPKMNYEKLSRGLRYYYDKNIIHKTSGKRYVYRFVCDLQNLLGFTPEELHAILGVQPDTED
# Method in brief: as §1
# [5] = target: T4, SPDEF (Homo sapiens, UniProt O95238 1-335)
# T4 sequence: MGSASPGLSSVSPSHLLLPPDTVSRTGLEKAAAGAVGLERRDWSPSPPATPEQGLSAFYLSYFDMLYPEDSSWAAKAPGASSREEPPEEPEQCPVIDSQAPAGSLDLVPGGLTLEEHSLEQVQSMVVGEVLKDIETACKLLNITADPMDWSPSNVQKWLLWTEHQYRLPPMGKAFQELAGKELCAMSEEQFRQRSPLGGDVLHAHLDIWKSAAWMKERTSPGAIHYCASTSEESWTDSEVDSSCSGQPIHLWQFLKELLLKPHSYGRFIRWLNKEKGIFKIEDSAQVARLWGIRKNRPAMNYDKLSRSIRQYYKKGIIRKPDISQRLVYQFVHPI
# Method in brief: as §1
# [6] = target: T5, ETV7 (Homo sapiens, UniProt Q9Y603 1-341)
# T5 sequence: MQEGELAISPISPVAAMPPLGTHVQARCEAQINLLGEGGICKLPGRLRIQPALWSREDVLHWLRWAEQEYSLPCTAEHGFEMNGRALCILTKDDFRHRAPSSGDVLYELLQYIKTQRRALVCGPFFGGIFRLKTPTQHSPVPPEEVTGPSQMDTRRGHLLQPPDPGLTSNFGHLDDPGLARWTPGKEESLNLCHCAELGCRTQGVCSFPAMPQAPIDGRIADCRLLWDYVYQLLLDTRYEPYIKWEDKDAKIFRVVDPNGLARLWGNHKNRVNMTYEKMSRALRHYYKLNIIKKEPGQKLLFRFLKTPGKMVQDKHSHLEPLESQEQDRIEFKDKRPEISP
# Method in brief: as §1
# [7] = target: T6, ELF5 (Homo sapiens, UniProt Q9UKW6-2 1-255)
# T6 sequence: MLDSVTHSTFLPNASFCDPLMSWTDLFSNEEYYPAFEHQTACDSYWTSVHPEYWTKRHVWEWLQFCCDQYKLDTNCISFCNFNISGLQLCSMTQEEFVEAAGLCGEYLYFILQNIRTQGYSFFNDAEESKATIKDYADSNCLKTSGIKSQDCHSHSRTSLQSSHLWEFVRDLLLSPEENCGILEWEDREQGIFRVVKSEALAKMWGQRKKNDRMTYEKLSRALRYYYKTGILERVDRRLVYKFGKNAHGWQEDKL
# Method in brief: as §1
# [8] = target: T7, ETV3 (Homo sapiens, UniProt P41162-2 1-143)
# T7 sequence: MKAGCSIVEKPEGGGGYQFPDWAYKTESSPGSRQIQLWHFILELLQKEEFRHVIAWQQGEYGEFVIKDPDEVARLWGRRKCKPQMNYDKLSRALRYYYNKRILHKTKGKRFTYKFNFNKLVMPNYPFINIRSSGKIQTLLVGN
# Method in brief: as §1
# [9] = target: ETV6 (Homo sapiens, UniProt P41212 1-452)
# Sequence of ETV6 (P41212 whole entry): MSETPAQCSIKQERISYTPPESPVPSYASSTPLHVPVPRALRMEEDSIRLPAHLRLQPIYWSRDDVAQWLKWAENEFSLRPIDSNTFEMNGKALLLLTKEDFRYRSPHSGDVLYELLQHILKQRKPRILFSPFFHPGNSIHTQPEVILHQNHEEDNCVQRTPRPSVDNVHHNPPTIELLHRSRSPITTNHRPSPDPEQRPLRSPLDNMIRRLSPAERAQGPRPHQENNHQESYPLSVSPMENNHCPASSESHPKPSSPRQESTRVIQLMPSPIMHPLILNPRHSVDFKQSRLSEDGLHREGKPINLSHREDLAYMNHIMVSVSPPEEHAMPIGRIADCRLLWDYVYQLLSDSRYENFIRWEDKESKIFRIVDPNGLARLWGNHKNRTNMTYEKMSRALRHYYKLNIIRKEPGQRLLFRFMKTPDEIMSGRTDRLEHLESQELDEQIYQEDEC
# Method in brief: as §1
sequence,measurement,setting,value
TATCAC,binding signal,[1],"1.17 fold enrichment (6-mer frequency, TF over GST control)"
same,binding signal,[2],"1.19 fold enrichment (6-mer frequency, TF over GST control)"
same,binding signal,[3],"1.23 fold enrichment (6-mer frequency, TF over GST control)"
same,binding signal,[4],"1.2 fold enrichment (6-mer frequency, TF over GST control)"
same,binding signal,[5],"1.25 fold enrichment (6-mer frequency, TF over GST control)"
same,binding signal,[6],"1.14 fold enrichment (6-mer frequency, TF over GST control)"
same,binding signal,[7],"1.14 fold enrichment (6-mer frequency, TF over GST control)"
same,binding signal,[8],"1.19 fold enrichment (6-mer frequency, TF over GST control)"
same,binding signal,[9],"1.25 fold enrichment (6-mer frequency, TF over GST control)"
